From PubChem BioAssay AID772 (SRMLSC, 2007)
About 20 (0.6%) of roughly 3,300 compounds were called active.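 The calls were made as follows: active = growth inhibition above 90%, meaning viable cell count cut by more than 90% versus vehicle controls; inactive = growth inhibition below 90%.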 Many of the other results were omitted from the sample, so actives are more common in it than they were.

Assay: HT29 colon tumor cell growth inhibition, primary screen, imaging, high content imaging, 72 h, CellTiter-Glo (AID 772);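 as to condensed nuclei: condensed means nuclear area below control median minus 1.5 SD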
Details: HCS imaging cell count, at 10 µM, stronger effect = higher value; for condensed nuclei: measured here: percent cells with condensed nuclei
[1] = measured here: ATP CellTiter-Glo viability

| Compound | growth inhibition | growth inhibition [1] [%] | condensed nuclei [%] |
| --- | --- | --- | --- |
| CC(C)(C)OC(=O)c1c(N)n(Cc2ccco2)c2nc3ccccc3nc12 | 44.5% (inactive) | 20.9 | 4.1 |
| CC(C)OC(=O)c1c(N)n(Cc2ccco2)c2nc3ccccc3nc12 | 31.4% (inactive) | -17.3 | 3.52 |
| CCCCOCCCn1c(N)c(C(=O)OCCOC)c2nc3ccccc3nc21 | 95.3% (active) | 57.5 | 17.2 |
| CCCCOCCCn1c(N)c(C(=O)OC(C)COC)c2nc3ccccc3nc21 (stereo not given) | 91.4% (active) | 77.2 | 11 |
| Clc1ccc(CSC(Cn2ccnc2)c2ccc(Cl)cc2Cl)cc1 (stereo not given) | 57.5% (inactive) | 71.7 | 13.6 |
| COCCOC(=O)c1c(N)n(Cc2ccco2)c2nc3ccccc3nc12 | -33.9% (inactive) | -49.5 | 3.83 |
| CCN(CC)CCCNC(=O)c1c(O)c2ccccc2n(Cc2ccccc2)c1=O | 84.5% (inactive) | 95.7 | 16 |
| COCC(C)OC(=O)c1c(N)n(Cc2ccco2)c2nc3ccccc3nc12 (stereo not given) | 44.2% (inactive) | 19.7 | 1.26 |
| COc1ccc(C2SCC(=O)Nc3c2c(=O)[nH]n3C2CCCCC2)cc1 (stereo not given) | 1.43% (inactive) | -9.94 | 12.4 |
| CCCCn1c(O)c(C=NCCN2CCCCC2)c(=O)[nH]c1=O | 4.76% (inactive) | -24.2 | 0.91 |
